# Bioassay records from PubChem.
# This excerpt belongs to a sample that is enriched for hits.
# 15-hLO-2 inh – inhibitors of human 15-lipoxygenase 2 (ALOX15B). 110,000 tested, 0.56% active. purified 15hLO-2, xylenol orange hydroperoxide absorbance. O15296. AID 881. Potency, µM (titrated, usually from 57.1 µM), for the others: at the highest dose activity change, negative = inhibition, actives largely listed as inhibitors; also: potency is read from the fitted curve at half-maximal effect; nearly all actives have a fitted effect of over 60% in size
#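 Purified human 15hLO-2 (50 nM final) preincubated with compounds 15 min at room temperature in 25 mM Hepes pH 7.5, 0.01% Triton X-100, then 45 uM arachidonic acid added for 90 min; hydroperoxide detected via ferrous/xylenol orange, 573/405 nm absorbance ratio.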
# ALOX12 inhib – blocks human 12-lipoxygenase activity; AID 1452; Potency, µM (titrated, usually from 57.1 µM), inactives show at the top dose activity change, negative = inhibition, hits mostly inhibitors; purified 12-hLO, xylenol orange hydroperoxide absorbance; 150,000 tested, 0.12% active; also: potency is read from the fitted curve at half-maximal effect; nearly all actives have a fitted effect of over 55% in size
#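 Xylenol orange chromogenic assay: hydroperoxide from 12hLO oxidises Fe(II), giving red-shifted Fe(III)-XO absorbance. Conditions: 150 nM enzyme, 40 uM arachidonic acid, 25 mM Hepes pH 7.0, 0.01% Triton X-100, 30 min, room temperature.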
# IMPase Li inh – cell-permeable IMPase inhibitors with lithium potentiation; CHO-M1 cells, IP1 TR-FRET (IP-One), carbachol + lithium; Potency, µM (top dose mostly 59.4 µM), for inactives: at the top dose activity, negative = IMPase inhibition, hits mostly inhibitors; 210,000 tested, 0.35% active; AID 1457;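 also: IP1 builds up when IMPase is blocked and the TR-FRET signal falls; potency is read from the fitted curve at half-maximal effect; plate controls were basal vehicle for no effect and high inhibitor control for full effect; nearly all actives have a fitted effect of over 50% in size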
#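 CHO-M1, 2000 cells/well, 16–30 h culture; cpd + low Li+, 30 min 37C; lysis with d2-IP1/Eu-anti-IP1 Ab, 10 min RT; TR-FRET 665/620 ratio and 620 channel; AC50 via Hill.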
# PNC assembly inh – inhibitors of perinucleolar compartment assembly; PC3M PTB-GFP, PNC prevalence imaging, 16 h; active compounds read low; activity change (PNC), negative = inhibition, % at 10 µM; 140,000 tested, 3.1% active;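 active = readout at or below -70, meaning at least 70% loss of cells showing the perinucleolar compartment, a nuclear body marking cancer cells; inconclusive = readout between -30 and a set limit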;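 also: plate controls were DMSO wells for no effect and camptothecin positive control wells for full effect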
#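 PC3M cells stably expressing PTB-GFP, 750–1000 cells/well, treated 16 h at 37 °C with compound (23 nl of library stock), in duplicate. After paraformaldehyde fixation and Hoechst stain, imaged at 20x; PNC prevalence scored by image analysis.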
# IMPase cell inh – cell-permeable inhibitors of inositol monophosphatase (IMPase). CHO-M1 cells, IP1 accumulation, HTRF TR-FRET ratio. 120,000 tested, under 10 active. P97697. inhibition (IP1 accumulation), % at 46.1 µM; active = well fitted curve in the direction sought with a large enough effect in the signal ratio, not every such curve was filed as active; inconclusive = small, poorly fitted or top-dose-only effect, or a change in a side signal; inactive = no such curve, though single readings can be large or run the other way; the % refers to the signal ratio;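 also: cells stimulated with carbachol in lithium chloride buffer; plate controls were DMSO basal wells for no effect and reference inhibitor wells for full effect; higher means more IMPase inhibition seen as more IP1 and lower FRET ratio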
# Target sequence (P97697 whole entry, looked up): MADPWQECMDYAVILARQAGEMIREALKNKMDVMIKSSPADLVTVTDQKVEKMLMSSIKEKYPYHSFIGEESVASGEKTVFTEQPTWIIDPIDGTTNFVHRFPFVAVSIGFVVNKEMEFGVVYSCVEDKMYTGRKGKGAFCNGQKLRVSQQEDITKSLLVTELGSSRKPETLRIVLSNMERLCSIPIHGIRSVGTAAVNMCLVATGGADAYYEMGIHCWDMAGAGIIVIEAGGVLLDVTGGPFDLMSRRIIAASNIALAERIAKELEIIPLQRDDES
#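 Seeded CHO-M1 cells were dosed with compound at up to 46 uM, stimulated with carbachol for 30 min, then lysed in IP-One detection reagents. Higher IP1 lowers the TR-FRET signal.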
# Numbers without * were called inactive; ? = inconclusive; . = not tested or not shown; [ ] = remark or other dose. Unless noted, calls follow the shape of the dose curve; as a rule, active = well fitted curve in the direction sought with a large enough effect; inconclusive = small, poorly fitted or top-dose-only effect, or another doubt; inactive = no such curve, though single readings can be large; an effect the other way counts as inactive or inconclusive. Unless noted, % is scaled to controls: 0 for no effect and ±100 for the full control effect.
SMILES,15-hLO-2 inh,ALOX12 inhib,IMPase Li inh,PNC assembly inh,IMPase cell inh
CC1=C(C#N)C(c2cn(-c3ccccc3)nc2-c2cccs2)C(C#N)=C(C)N1,-6%,-27%,-1%[38.3 µM],-95*,5
Cc1ccsc1/C=N/NC(=O)c1ccc([N+](=O)[O-])cc1,.,.,2%,.,.
O=C1CC(c2ccccc2)NC(=O)N1 (stereo not given),-2%,7%,18%[38.3 µM],-81*,-8
COc1ccc(S(=O)(=O)N(CC(=O)N2CCC(C)CC2)c2ccc(C)cc2)cc1,.,.,.,.,-2
CCCCOc1ccccc1Cn1c(=O)sc2ccccc21,.,.,.,.,-16
CCCCCn1c(Sc2nc3ccccc3s2)nc2c1c(=O)[nH]c(=O)n2C,-7%,-11%,13µM*,23,1
Nc1cc(=O)[nH]c(SCc2nc3ccccc3n2Cc2ccccc2)n1,19%,-2%,-6%[38.3 µM],1,4
CCN(CC)COC(=S)S,6%[11.4 µM],-14%[11.4 µM],4%,.,.
O=C1CC(c2ccc(Br)cc2)c2c(ccc3ccccc23)N1 (stereo not given),.,.,.,.,18
CSc1nc(-c2ccc(Cl)cc2)c(C#N)c(=O)[nH]1,.,.,-13%,.,.
Cn1c(=O)c(-c2ccc(Cl)cc2)nc2cnc(N3CCOCC3)nc21,-4%,.,-11%,.,.
CC1CCCN(Cc2c(O)ccc3c(=O)c(Oc4ccccc4Cl)c(C(F)(F)F)oc23)C1 (stereo not given),.,.,.,.,1
NCC[C@H]1CCC[C@H](CCN)N1,33%,-4%,.,.,-1
CN1C(=O)c2ccc(C(=O)NCc3ccccc3)cc2C1=O,-19%[11.4 µM],4%,51%[38.3 µM],-92*,1[1.84 µM]
Cn1ncc2c(Nc3ccccc3Br)ncnc21,7%,1%,13%[38.3 µM],11,-4
Cc1ccc(N=Nc2c(O)c(S(=O)(=O)O)cc3cc(S(=O)(=O)O)ccc23)c(C)c1,-13%[11.4 µM],-7%[11.4 µM],-8%,.,.
N#Cc1nc(-c2ccco2)oc1NCc1ccc(F)cc1,-8%,-5%,10%[38.3 µM],-82*,0
Cc1ccc(S(=O)(=O)N(Cc2cc3cc4c(cc3[nH]c2=O)OCCO4)CC2CCCO2)cc1 (stereo not given),-1%,2%,7.1µM*,38,-9
COC(=O)C1OC(=O)C2O[C@@]23[C@]2(C)C(OC(C)=O)CC4C(C)(C)C(=O)CC[C@]4(C)C2CC[C@@]13C (stereo not given in full),0%,2%,0%,.,.
COc1ccc(-c2[nH]ncc2-c2csc(C)n2)c(O)c1,.,-3%,-4%,-91*,10
COc1ccc(C(=O)N2CCN(Cc3cc(OC)c(O)c(OC)c3)CC2)cc1OC,-12%,-24%,.,-87*,12
COCCn1nnnc1CN1CCC(NC(=O)c2ccc(Br)cc2)CC1,.,1%,6%,-100*,11
Cc1cn(C(=O)c2ccccc2)c(=S)n1-c1ccc(Cl)cc1,.,-7%,9%,-100*,-1
CCCSc1nnc(NC(=O)Nc2ccc(F)cc2)s1,-1%,-4%,27%[38.3 µM],-83*,15
O=C(ON=C1CCN(S(=O)(=O)c2ccccc2)CC1)c1ccc(F)cc1,.,0%,3%,-100*,-10
SMILES,15-hLO-2 inh,ALOX12 inhib,IMPase Li inh,PNC assembly inh,IMPase cell inh
Nc1nc(CSCc2ccccc2)nc(N2CCOCC2)n1,-9%,-5%,27%[38.3 µM],-107*,3
COC(=O)C1=C(C)C(c2cccs2)NC(=O)N1C (stereo not given),.,2%,8%,-100*,0
O=S(=O)(c1cccc2c(Cl)cccc12)N1CCCNCC1,32%,-3%,-7%,.,-6
Cc1ccc2[nH]c(=O)c3cc(C(=O)N(C)Cc4ccco4)sc3c2c1,-14%,4%,-2%[38.3 µM],7,-1
O=C(NCCN1CCOCC1)c1ccc(F)cc1,0%,-6%,6%[38.3 µM],15,-4
CC1(C)CC(=O)C2=C(C1)N(c1cccc(Cl)c1)C(=O)NC2(C(F)(F)F)C(F)(F)F,.,1%,-6%,-80*,.
O=C(CNC(=O)c1ccco1)NCC(=O)OC(C(=O)c1ccccc1)c1ccc(Cl)cc1 (stereo not given),.,-6%,3%,-100*,2
CC1(C)CC(=O)C(C=Nc2cc(C(=O)c3ccccc3)ccc2N)=C(O)C1,.,.,0%,.,.
CC(C)(C)c1nc(SCC(=O)Nc2nc3c(s2)CCCC3)c2ccccc2n1,.,-4%,25%[38.3 µM],-95*,12
O=C(CSc1nc(O)c(C2CCCCC2)c(=O)[nH]1)Nc1ccc(Cl)cc1,-18%,?,-10%[38.3 µM],-112*,6
Cn1c(=O)n(C)c2cc(NS(=O)(=O)c3ccc(C(C)(C)C)cc3)c(NCc3ccccc3)cc21,.,.,.,.,-3
O=C(c1cccs1)N1N=C(c2ccc(O)cc2)CC1c1ccccc1 (stereo not given),.,-2%,14%,53,.
CS(=O)(=O)Nc1cccc(-c2cncnc2NCc2cccs2)c1,-6%,-2%,6%,.,.
CCOCC(=O)Nc1cccc(OC)c1,.,-1%,6%,-89*,-10
COC/C=C/C1=CC2=CC(=O)C(C)(OC(=O)c3ccc(Cl)nc3)C(=O)C2=CO1 (stereo not given),.,-5%,10%,.,.
O=C(COc1ccccc1)Nc1ccc(-c2nnc(-c3ccco3)o2)cc1,-4%,-2%,13µM*,-13,3
CCCOC(=O)c1ccc(Oc2cn[nH]c2-c2ccc(OCC)cc2O)cc1,-14%,-26%,-8%[38.3 µM],-117*,10
Nc1ccc(N=Nc2ccc(-c3ccc(O)cc3)cc2)c2ccc(S(=O)(=O)O)cc12,2.5µM*,-7%[11.4 µM],6%,.,.
Cc1ccc(CN2C(=O)C(O)(CC(=O)c3ccc(C)cc3)c3ccccc32)cc1 (stereo not given),.,.,.,.,5
O=C(C1=C(O)C(=O)N(c2ncccn2)C1c1ccc(Cl)cc1)c1ccco1 (stereo not given),20%,-9%,13µM*,54,?
OCCNc1nc(-c2ccccc2)nc2ccccc12,.,.,-2%,.,.
Cc1ccc(S(=O)(=O)NC(=O)Nc2ncc3c(n2)CC(c2ccco2)CC3=O)cc1 (stereo not given),.,4%,4%,-97*,1
COc1cccc(Nc2ncc3ncc(=O)n(C)c3n2)c1,0%,.,-5%,.,.
O=C1N2CCSC2=NC1(Nc1ccccn1)C(F)(F)F (stereo not given),-3%,-4%,-11%[38.3 µM],-12,1
CC(=O)c1cc(F)c(N2CCN(C(=O)COc3ccc(F)cc3)CC2)cc1C,.,-1%,15%,-100*,1
SMILES,15-hLO-2 inh,ALOX12 inhib,IMPase Li inh,PNC assembly inh,IMPase cell inh
CNc1ccccc1C(=O)N1CCc2c([nH]c3ccccc23)C1=O,-7%,3%,0%,.,.
CC(=O)Nc1cnc(NC(=O)c2cccc(F)c2)cc1C,.,14%,5%,?,4
Cc1ccccc1NC(=O)Cn1nnc(-c2ccc(N3CCOCC3)cc2)n1,-26%,-6%,10µM*,9,3
COc1cccc(/C=N/NC(=O)c2csc(-n3nc(C)cc3C(F)(F)F)n2)c1,-3%,2%,10%[38.3 µM],-90*,8
COC(=O)CCCCCN1C(=O)NC(c2ccccc2)C(C(=O)OCc2ccccc2)=C1C (stereo not given),-5%,-6%,15%,-92*,.
CC(NC(=O)C(NC(=O)C1CCCN1C(=O)OC(C)(C)C)C(C)C)C(N)=O (stereo not given),.,3%,-3%,-94*,-6
CC(=O)Oc1cc(OC(C)=O)c2c(=O)cc(-c3ccc(OC(C)=O)c(OC(C)=O)c3)oc2c1,-23%,?,20%,.,7
